Data on 16 molecules can be found in PubChem BioAssay AID1233 (SRMLSC, 2008).

Measured potencies and affinities stand elsewhere. The source made the active and inactive calls.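 How the source made its calls: active means a dose-response curve fit returns a half-maximal inhibitory concentration, extrapolated values included; inactive means the fit returns no such concentration.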 Residues, ends and D or L forms follow the SMILES beside them.

The assay addresses HMG-CoA reductase [Enterococcus faecalis] (UniProt Q9FD70). Put plainly: class II HMG-CoA reductase inhibition potency – biochemical, Enterococcus faecalis, confirmation (AID 1233). To be noted: purified E. faecalis HMGR, NADPH absorbance 340 nm kinetics; series mostly up to 100 µM.
Regarding `CCN1CCN(C(=O)Cc2ccccc2OC)CC1`, the call was inactive.
Take `CC(C)Oc1cccc(NC(=O)c2cccn(Cc3ccc4c(c3)OC(F)(F)O4)c2=O)c1`: the outcome was inactive.
With `CCCn1cc(C(=O)O)cn1`, the result was inactive.
`CCCCC(CC)CNCC(O)c1ccccc1` (stereo unspecified): the call was inactive.
The entry for `COc1ccc(C(=O)C2CCCN(Cc3cnc(C)s3)C2)c(OC)c1` (stereo unspecified) is “inactive”; for `CCN(CCNc1ccc([N+](=O)[O-])c2cccnc12)S(=O)(=O)c1ccccc1` it is “inactive”.
In the case of `OC(Cn1c2ccccc2c2ccccc21)C[n+]1cccc2ccccc21` (stereo unspecified), the molecule was called inactive.
For `COc1ccc(C[C@@H]2c3cc(O)c(OC)cc3CCN2C)cc1O`, the molecule was classed as inactive.
The result for `COc1ccc(NC(=O)c2c(C)nn(Cc3ccccc3Cl)c2Cl)cc1Cl` reads “inactive”; that for `CC(C)C[C@H](NC(=O)[C@@H]1CCCN1C(=O)[C@@H](N)Cc1ccc(O)cc1)C(=O)NCC(N)=O` (H-YPLG-NH2), “inactive”; that for `CCc1ccc(NC(=O)C(C)OC(=O)c2c(C)nn(Cc3ccccc3)c2Cl)cc1` (stereo unspecified), “inactive”.
Take `Cc1c(P(=S)(c2ccccc2)c2ccccc2)[n+]2ccccc2n1C`: the outcome was inactive.
The result for `COc1ccc(CCn2c(O)c(C=NCCCn3ccnc3)c(=O)[nH]c2=O)cc1OC` reads “inactive”.
The entry for `O=[N+]([O-])/C(Cl)=C1\NCCN1Cc1ccc(Cl)nc1` is “inactive”.
The result for `O=C(O)[C@@H]1C[C@H]1[C@@H](NP(=O)(c1ccccc1)c1ccccc1)c1ccccc1` reads “inactive”.
Take `CC1(C)C(C(=O)NCc2ccco2)C1(C)C`: the outcome was inactive.
